Test results as given in PubChem BioAssay (Tox21).
Results filed as inconclusive are left out. A call without a number means that no potency is given here. Calls of active or inactive are those of the source. Calls come from the whole dose curve; as a rule, active = well fitted cell-killing curve with a large enough effect in the repeat runs; inconclusive = weak or mixed curves; inactive = no such curve, though single readings can be large or run the other way.

Test: qHTS assay to identify small molecule antagonists of the peroxisome proliferator-activated receptor delta (PPARd) signaling pathway - cell viability counter screen (AID 743213); note: nearly all actives have a fitted effect of over 50% in size
Details: PPARd-bla HEK293H viability, CellTiter-Glo luminescence, 17 h; series mostly up to 62 µM
Excerpt: U.S. Tox21 Program National Center for Advancing Translational Sciences [NCATS] NIH Chemical Genomics Center [NCGC] U.S. Environmental Protection Agency [EPA] National Institutes of Environmental Health Sciences [NIEHS] National Toxicology Program [NTP] U.S. Food and Drug Administration [FDA] Tox21 Assay Overview: The peroxisome proliferator-activated receptors (PPARs) are lipid-activated transcription factors of the nuclear receptor superfamily with three distinct subtypes namely PPAR alpha, PPAR delta (PPARd) and PPAR gamma. All these subtypes heterodimerizes with Retinoid X receptor (RXR) and have different physiological functions. […] To identify the compounds that inhibit PPAR-delta signaling, GeneBLAzer PPAR delta UAS-bla HEK293H cell line (Invitrogen, Carlsbad, CA, USA) containing a beta-lactamase reporter gene under the control of an Upstream Activator Sequence (UAS) was used to screen the Tox21 compound library. The cytotoxicity of the Tox21 compound library against the PPARd-bla cell line was tested in parallel by measuring the cell viability using CellTiter-Glo assay (Promega, Madison, WI) in the same wells.
Tox21 Assay Protocol Summary: PPARd-bla cells were dispensed at 3000 cells/5uL/well in 1536-well black wall/clear bottom plates using a Multidrop Combi (Thermo Fisher Scientific, Waltham, MA) dispenser. After the assay plates were incubated at 37 C and 5% CO2 for 5 h, 23 nL of compounds dissolved in DMSO, positive controls or DMSO only was transferred to the assay plate by a Pintool station (Kalypsys, San Diego, CA), followed by addition of 1ul L165041 (300 nM, final concentration in the wells). The assay plates were incubated at 37 C for 17 h, and then 1 uL of LiveBLAzerTM B/G FRET substrate was added using a Bioraptr Flying Reagent Dispenser (FRD) workstation (Beckman Coulter, Indianapolis, IN, USA). The assay plates were incubated at room temperature for 2 h and fluorescence intensity was measured by an Envision plate reader (PerkinElmer, Shelton, CT). For cell viability readout that measures cytotoxicity, 3 ul/well of CellTiter-Glo reagent was added into the assay plates using a Bioraptr FRD. After 30 min incubation at room temperature, the luminescence intensity in the plates was measured using a ViewLux plate reader (PerkinElmer).
Potency is the fitted concentration of half-maximal effect.

Row | Compound | Potency
1 | Cc1cccc2sc(N)nc12 | inactive
2 | O=C(O)c1cc(Cl)cc(Cl)c1O | inactive
3 | COc1ccc(-c2cc(C(F)F)nn2-c2ccc(S(N)(=O)=O)cc2)cc1F | inactive
4 | C[C@H](CS)C(=O)N1CCC[C@H]1C(=O)O | inactive
5 | CCN(CC)C(=O)N1CCN(C)CC1 | inactive
6 | O=C(O)CO | inactive
7 | O=c1[nH]c2cc(C(F)(F)F)c(N3CCOCC3)cc2n(CP(=O)(O)O)c1=O | inactive
8 | CC(O)Cn1cnc2c1c(=O)n(C)c(=O)n2C (stereo not given) | inactive
9 | O=C1c2ccccc2C(=O)c2c(O)ccc(O)c21 | inactive
10 | COC1CCC=CO1 (stereo not given) | inactive
11 | Cc1cccc(C)c1NC(=O)c1cc(S(N)(=O)=O)c(Cl)cc1O | inactive
12 | CCC(=O)OCc1ccc(OC)cc1 | inactive
13 | CO[C@@H]1[C@@H](OC)[C@H](C)[C@@](O)(CC(=O)O)O[C@H]1[C@H](C)[C@H]1O[C@@]2(CC[C@@](C)([C@H]3CC[C@@](C)([C@@H]4O[C@@H]([C@H]5O[C@](C)(O)[C@H](C)C[C@@H]5C)C[C@@H]4OC4C[C@H](OC)[C@@H](OC)[C@H](C)O4)O3)O2)C[C@H](O)[C@H]1C (stereo not given in full) | 5.31 µM (active)
14 | CN=C(N)NC(=O)Nc1c(C)cccc1C | inactive
15 | COC(=O)CC(C(C)=O)C(=O)OC (stereo not given) | inactive
16 | CCOC(=O)c1ccc(NC(=O)CN2CCCCC2)cc1 | inactive
17 | CC(=O)OCCC(C)CC(C)(C)C (stereo not given) | inactive
18 | Cc1ccc(S(=O)(=O)NC(=O)NC2CCCCC2)cc1 | inactive
19 | Cc1oc(=O)oc1COC(=O)[C@@H]1N2C(=O)[C@@H](NC(=O)[C@H](N)c3ccccc3)[C@H]2SC1(C)C | inactive
20 | O=C(O)CN1C(=O)c2cccc3cccc(c23)C1=O | inactive

Row | Compound | Potency
21 | Cc1cn([C@H]2C[C@H](F)[C@@H](CO)O2)c(=O)[nH]c1=O | inactive
22 | [Cl][Nd]([Cl])[Cl] | inactive
23 | O=C(Oc1ccccc1)c1ccc2ccccc2c1O | inactive
24 | COc1ccc(C(=O)NCc2ccc(OCCN(C)C)cc2)cc1OC | inactive
25 | COc1cc(C(C)=O)ccc1OCCCN1CCC(c2noc3cc(F)ccc23)CC1 | inactive
26 | COc1ccc(C2C(=O)c3ccccc3C2=O)cc1 | inactive
27 | COC(=O)Nc1nc2ccc(C(=O)C3CC3)cc2[nH]1 | inactive
28 | CCCCCCCC/C=C\CCCCCCCC(=O)OCCO | inactive
29 | CNCc1ccc(NC(=O)c2c[nH]c3c2C(=O)CCC3)cc1 | inactive
30 | CC1=C2[C@@H]([C@H](C)CC[C@H]2/C=C(\C)C(=O)O)[C@H](O)C1 | inactive
31 | CN1CCCN(C(c2ccccc2)c2ccc(Cl)cc2)CC1 (stereo not given) | 26.6 µM (active)
32 | CCCCOC(=O)CCCCC(=O)OCCCC | inactive
33 | CCCCCCCCCCCCCOC(=O)CCSCCC(=O)OCCCCCCCCCCCCC | inactive
34 | C/C(C=O)=C\c1ccccc1 | inactive
35 | CCCCC[C@H](O)/C=C/[C@H]1[C@H](O)CC(=O)[C@@H]1C/C=C\CCCC(=O)O | inactive
36 | CN(C)CC/C=C1\c2ccccc2Sc2ccc(Cl)cc21 | 13.3 µM (active)
37 | CSSc1ccoc1C | inactive
38 | COc1cc(OC)c2ccc(=O)oc2c1 | inactive
39 | CC1CCC(C(C)CS)CC1S (stereo not given) | inactive
40 | CCCCCCCCCCCCCC(=O)OCC(O)CO (stereo not given) | inactive
